Data reported in PubChem BioAssay AID2546 (National Center for Advancing Translational Sciences (NCATS), 2010).
In all, about 310,000 compounds went through this assay and about 11,000 (3.5%) were called active. Inconclusive results (about 8%) are left out. Calls come from the whole dose curve; as a rule, active = well fitted inhibition curve with a large enough effect; inconclusive = small, poorly fitted or top-dose-only effect, or effect the other way; inactive = flat fitted curve, though single readings scatter. This excerpt belongs to a sample that is enriched for actives.
% is set by controls: 0 for no effect and ±100 for the full control effect; potency is the fitted concentration of half-maximal effect.

Assay: VP16 counterscreen qHTS for inhibitors of ROR gamma transcriptional activity;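 note: Gal4-VP16 expression switched on by copper sulfate through the metallothionein promoter; nearly all actives have a fitted effect of over 50% in size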
Details: Drosophila S2 Gal4-VP16 UAS-luciferase, luminescence, 20 h; series mostly up to 53.6 µM; activity, negative = inhibition: at the top concentration
In the case of `S=c1[nH]nc(-c2cccs2)n1/N=C/c1cccs1`, the “activity, negative = inhibition” value is reported as -3.28% (inactive). For `COc1cc(S(=O)(=O)N2CCN=C2c2ccccc2)ccc1Cl`, the “activity, negative = inhibition” value was 6.16% (inactive). With `CCOc1cc(NC(=O)c2ccccn2)c(OCC)cc1NC(=O)c1ccc(OC)cc1` the “activity, negative = inhibition” value was 4.71% (inactive). With `COc1ccc(/C=C2\SC(=O)N(CCC(=O)NCCCn3ccnc3)C2=O)cc1` the “activity, negative = inhibition” value was 0.385% (inactive). With `COc1cc(CN2CCCC(C(=O)c3ccc(SC)cc3)C2)cc(Cl)c1O` (stereo not drawn) the “activity, negative = inhibition” value was -0.743% (inactive). With `CCOC(=O)N1CCN(C(=O)COc2ccc(Cl)cc2C)CC1` the “activity, negative = inhibition” value was 13.7% (inactive). For `CCCN1CNC(=S)N(CCc2ccccc2)C1`, the Potency was 3.16 µM (active). In the case of `COc1ccc(C(=O)Nc2cccnc2)cc1C(=O)Nc1cccnc1`, the “activity, negative = inhibition” value is reported as -9.29% (inactive). In the case of `C=CCNC(=S)NNC(=O)COc1c(Cl)cc(Cl)cc1Cl`, the Potency is reported as 1.58 µM (active). With `CC(C)(C)NC(=O)C(=O)NN=C1CCCCCCC1` the “activity, negative = inhibition” value was 13.8% (inactive). For `S=c1[nH]nc(COc2ccccc2)n1-c1ccccc1`, the Potency was 10 µM (active). In the case of `c1ccc2c(Nc3ccncc3)nc(-c3ccoc3)nc2c1`, the “activity, negative = inhibition” value is reported as -20.6% (inactive). In the case of `CCC(=O)N1c2ccc(S(=O)(=O)NCc3ccco3)cc2CC1C` (stereo not drawn), the “activity, negative = inhibition” value is reported as -10.7% (inactive). For `CCOc1ccc(NC(=O)CCC(=O)N/N=C/c2ccc([N+](=O)[O-])s2)cc1`, the “activity, negative = inhibition” value was -28.5% (inactive). With `Cc1cccc(S(=O)(=O)CC(=O)Nc2nc(-c3ccccc3)cs2)c1` the “activity, negative = inhibition” value was 0.641% (inactive). In the case of `CCc1ccc(-c2nc(SCC(=O)NC3CCCC3)n[nH]2)cc1`, the Potency is reported as 14.1 µM (active). In the case of `CC(=O)Nc1cccc(NC(=O)c2ccc3c(c2)CCN3S(C)(=O)=O)c1`, the “activity, negative = inhibition” value is reported as -2.68% (inactive). For `CC1(C)NC(=O)N(CC(=O)Nc2cc(C(F)(F)F)cc(C(F)(F)F)c2)C1=O`, the “activity, negative = inhibition” value was -11.9% (inactive). With `COC(=O)c1cc(NS(=O)(=O)c2ccc3c(c2)c(=O)n(C)c(=O)n3C)cc(C(=O)OC)c1` the “activity, negative = inhibition” value was -8.45% (inactive). In the case of `S=c1[nH]c2ccccc2c2ccccc12`, the Potency is reported as 17.8 µM (active). With `Cc1ccsc1C(=O)N/N=C/c1ccc([N+](=O)[O-])cc1` the “activity, negative = inhibition” value was 4.83% (inactive). With `COc1ccc2cc(S(=O)(=O)Nc3ccccn3)ccc2c1` the “activity, negative = inhibition” value was -11% (inactive). In the case of `CCOC(=O)[C@@H]1[C@H]2COc3ccc(Br)cc3[C@H]2N2C(=O)N(c3ccc(Cl)cc3)C(=O)[C@@]12C`, the “activity, negative = inhibition” value is reported as -0.565% (inactive). With `O=C(O)c1ccc(/C=N/Nc2nc(N3CCCCC3)nc(N3CCCCC3)n2)cc1` the “activity, negative = inhibition” value was -5.92% (inactive). With `CC(=O)c1ccc(NC(=O)CCNS(=O)(=O)c2cc(Br)cnc2N)cc1` the “activity, negative = inhibition” value was -9.98% (inactive). For `Cc1c(CN2CC[C@@H](N3CCN(c4ccccn4)CC3)[C@H](O)C2)[nH]c2ccc(F)cc12`, the “activity, negative = inhibition” value was -0.0686% (inactive). With `Cc1cc(C)nc(S/C=C/C(=O)c2ccccc2)n1` the Potency was 3.55 µM (active). For `COc1ccc(CCNC(=S)NC(=O)/C=C/c2ccc(C)cc2)cc1OC`, the Potency was 10 µM (active). With `Cc1cc(C)c2nc(N(CCN(C)C)C(=O)/C=C/c3cccs3)sc2c1` the “activity, negative = inhibition” value was -16.5% (inactive). For `CCCc1ccc(OCCNC(=O)c2ccccc2Br)cc1`, the “activity, negative = inhibition” value was -1.36% (inactive). For `CC(NC(=S)Nc1ccc(S(N)(=O)=O)cc1)c1ccc2c(c1)OCO2` (stereo not drawn), the “activity, negative = inhibition” value was -0.45% (inactive). For `COc1ccccc1-c1sc2ccccc2c1-c1ccc(C(C)=O)cc1`, the “activity, negative = inhibition” value was 21.8% (inactive). For `COc1cccc(CNc2nc(C(F)(F)F)nc3ccccc23)c1`, the “activity, negative = inhibition” value was -10.5% (inactive).
